Molecules are shown by their SMILES. Results with a measured potency or affinity are listed apart. Inconclusive results are not listed. Unmarked numbers belong to inactive results. The rule behind the calls is not given here.

This experiment is described as follows: anti-trypanosomal activity in host cells – cell-based, plate reader, dry powder, set 3, dose response (AID 493197). The note with it: intracellular Trypanosoma cruzi in host cells; series mostly up to 19.5 µM; activity change, negative = inhibition: at the top concentration.
On to `COCCNC(=O)C1(C)CCCN(C(=O)c2ccc(OC)c(OC)c2)C1` (configuration not stated), for which the “activity change, negative = inhibition” value was -1.31%. With `COc1ccc(CCNC(=O)C2CCCCC2)cc1OC` the figure was -18%; with `COc1ccc(CCN2CC(C(=O)NCc3ccc(F)cc3)CC2=O)cc1OC` (configuration not stated), -13.9%; with `COc1ccc(CN2CCC(C(=O)NC3CCCC3)CC2)cc1OC`, -40.9%. With `CCCNC(=O)C1(C)CCN(C(=O)Cc2ccc(OC)c(OC)c2)C1` (configuration not stated), the “activity change, negative = inhibition” value was -38.6%. Then `COCCNC(=O)C1(C)CCCN(C(=O)c2cc(OC)c(OC)c(OC)c2)C1` (configuration not stated), with 14.9%. With `CCNC(=O)C1(C)CCCN(C(=O)Cc2ccc(OC)c(OC)c2)C1` (configuration not stated) the figure was 19.3%; with `CCCNC(=O)C1(C)CCCN(C(=O)Cc2ccc(OC)c(OC)c2)C1` (configuration not stated), 24.1%. With `CCNC(=O)C1CCCN(C(=O)c2cc(OC)c(OC)c(OC)c2)CC1` (configuration not stated) the figure was -5.26%; with `COc1cc2c(cc1OC)C(C)N(CCC(N)=O)CC2` (configuration not stated), -16.1%; with `CCCNC(=O)C1(C)CCCN(C(=O)c2ccc(OC(F)F)cc2)C1` (configuration not stated), 1.44%. Regarding `CCNC(=O)C1(C)CCN(C(=O)c2ccc(OC)c(OC)c2)C1` (configuration not stated), the “activity change, negative = inhibition” value is -4.33%.

(Values after PubChem BioAssay AID493197 (Broad Institute, 2011).)
